Screening results deposited in PubChem BioAssay by National Center for Advancing Translational Sciences (NCATS).
A selection: hits, their analogues and other compounds. The true share with any hit is near 10%.
SW480 rereplic: A quantitative high throughput screen for small molecules that induce DNA re-replication in SW480 colon adenocarcinoma cells; SW480 DNA re-replication, Hoechst DNA content imaging, 48 h; 1.8% of 340,000 active; AID 624297, 2012; Potency, µM (titrated, usually from 46.1 µM), for the others: at the top dose re-replication activation, hits mostly activators; also: % of control where 0% means no effect; nearly all actives have a fitted effect of over 55% in size
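First, 250 cells per well were seeded. Next, compound or vehicle (23 nL) was pinned in, plates sat 48 hr at 37 C. Finally Hoechst was added for 40 min before fluorescence scanning.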
MCF10A rerep: A quantitative high throughput screen for small molecules that induce DNA re-replication in MCF 10a normal breast cells | MCF 10A DNA re-replication, Hoechst nuclear intensity, 48 h | Potency, µM (titrated, usually from 46.1 µM), inactives show top-dose activity, positive = re-replication, most hits filed as activators | 2.9% of 350,000 active | AID 624296, 2012; also: % of control where 0% means no effect; nearly all actives have a fitted effect of over 50% in size
RORgamma inh: qHTS for inhibitors of ROR gamma transcriptional activity. Nuclear receptor ROR-gamma (Mus musculus), P51450. Drosophila S2 Gal4-RORgamma UAS-luciferase reporter, 20 h. Potency, µM (highest dose often 53.6 µM), without a hit: at the highest dose activity change, negative = inhibition, usual class: inhibitors. 5.4% of 310,000 active. AID 2551, 2010; also: % is scaled to controls: 0 for no effect and ±100 for the full control effect; nearly all actives have a fitted effect of over 60% in size
Target sequence (P51450 whole entry, looked up, the tested form may be a part): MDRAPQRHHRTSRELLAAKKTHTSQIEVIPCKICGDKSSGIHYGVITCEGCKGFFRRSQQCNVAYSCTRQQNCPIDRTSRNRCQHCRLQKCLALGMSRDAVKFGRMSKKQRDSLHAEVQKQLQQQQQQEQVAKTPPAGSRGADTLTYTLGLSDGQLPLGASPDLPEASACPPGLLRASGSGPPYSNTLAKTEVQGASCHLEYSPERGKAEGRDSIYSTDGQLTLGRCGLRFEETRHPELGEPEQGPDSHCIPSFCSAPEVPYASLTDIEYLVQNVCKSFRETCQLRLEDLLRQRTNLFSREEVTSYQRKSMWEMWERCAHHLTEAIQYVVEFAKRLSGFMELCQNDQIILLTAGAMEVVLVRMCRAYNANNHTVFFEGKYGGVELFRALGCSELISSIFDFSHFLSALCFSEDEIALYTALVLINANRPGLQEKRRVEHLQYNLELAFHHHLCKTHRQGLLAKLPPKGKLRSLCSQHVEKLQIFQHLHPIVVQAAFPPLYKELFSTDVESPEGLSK
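ROR gamma transcriptional activity was tracked as Gal4-UAS luciferase output in stably transfected Drosophila Schneider cells, with compound added 1 hr before 700 uM copper sulfate induction and a 20 hr ambient-temperature incubation.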
VP16 counter: VP16 counterscreen qHTS for inhibitors of ROR gamma transcriptional activity; Drosophila S2 Gal4-VP16 UAS-luciferase, luminescence, 20 h; Potency, µM (highest dose often 53.6 µM), inactives show at the top dose activity, negative = inhibition, hits mostly inhibitors; 3.5% of 310,000 active; AID 2546, 2010;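 also: Gal4-VP16 expression switched on by copper sulfate through the metallothionein promoter; % is scaled to controls: 0 for no effect and ±100 for the full control effect; nearly all actives have a fitted effect of over 50% in size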
KB-3-1 cytotox: qHTS assay for MDR1-selective chemotherapeutics: Primary screen using the parental adenocarcinoma cell KB-3-1. KB-3-1 viability, CellTiter-Glo ATP luminescence, 72 h. Potency, µM (series often up to 46.1 µM), hits mostly cytotoxic. 1.4% of 400,000 active; also: % is scaled to controls: 0 for no effect and ±100 for the full control effect; nearly all actives have a fitted effect of over 60% in size
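Cells are dispensed, compounds pinned in, plates held at 37 °C for 72 h, then CellTiter-Glo is added and luminescence read after 10 minutes. Cell line: parental KB-3-1 in phenol-red-free DMEM, 10% FBS.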
KB-V1 cytotox: qHTS assay for MDR1-selective chemotherapeutics: Primary screen using the drug-selected MDR subline cells KB-V1; Potency, µM (top dose mostly 46.1 µM), most hits filed as cytotoxic; AID 1347076, 2019; KB-V1 MDR cells viability, CellTiter-Glo, 72 h; 3.4% of 400,000 active; also: % is scaled to controls: 0 for no effect and ±100 for the full control effect; nearly all actives have a fitted effect of over 60% in size
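KB-V1, DMEM (no phenol red) + 10% FBS; cpd pin-transferred, titration series; 72 h, 37 degrees C; CellTiter-Glo, luminescence. Data normalized, curve-fit.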
An asterisk follows results filed as active; i = inactive; ? = inconclusive; . = no result shown; [ ] = remark or other dose. Calls follow the shape of the dose curve; as a rule, active = well fitted curve in the direction sought with a large enough effect; inconclusive = small, poorly fitted or top-dose-only effect, or another doubt; inactive = no such curve, though single readings can be large; an effect the other way counts as inactive or inconclusive. Potency is read from the fitted curve at half-maximal effect.

SMILES	SW480 rereplic	MCF10A rerep	RORgamma inh	VP16 counter	KB-3-1 cytotox	KB-V1 cytotox
O=C(NC1CCN(Cc2ccc(Cl)cc2)CC1)c1cn(-c2ccccc2)nc1-c1cccnc1	6%	21µM*	.	.	?	i
O=C(NNC(=S)Nc1ccc(Br)cc1)c1cccnc1	-5%	18%	10µM*	?	i	i
COc1cc2[nH]c(=S)n(C3CC3)c(=O)c2cc1OC	-5%	-4%	3.5µM*	18µM*	?	i
O=C(O)[C@H]1CCCN(CCC=C(c2ccccc2)c2ccccc2)C1	.	.	-1%	3%	.	.
Fc1cc2[nH]c(=S)[nH]c2c(Br)c1N1CCSCC1	12%	9%	11µM*	13%	2.1µM*	?
CS/C(Nc1cc(Cl)ccc1Cl)=C(/C#N)C(=O)c1ccco1	-10%	?	10µM*	14µM*	?	i
Oc1ccccc1/C=N/Nc1nccnc1Cl	?	?	13µM*	?	?	i
C=C1C(=O)[C@]23[C@H](O)[C@H]1CC[C@H]2[C@@]12COC3(O)[C@H](O)[C@@H]1C(C)(C)CC[C@@H]2O	.	.	3.2µM*	3.5µM*	.	.
CN(C)CCCN(C(=O)c1ccc(S(=O)(=O)N2CCc3ccccc3C2)cc1)c1nc2ccc(F)cc2s1	?	4.6µM*	?	11µM*	?	?
CCCCc1c(-c2ccccc2OC)ncn1C1CCCC1	.	.	.	.	18µM*	13µM*
CCOC(=O)c1nnc(-c2ccc(C)cc2)nc1Oc1ccccc1Cl	?	2.3µM*	7%	6.3µM*	i	i
CN(C1CCCCC1)S(=O)(=O)c1ccc(NC(=O)CCC(=O)O)cc1	0%	3%	-7%	-13%	i	i
COc1cc(/C=C/C(=O)O)ccc1OS(=O)(=O)c1ccc(C)cc1	-3%	-7%	5%	-18%	i	i
CS(=O)(=O)N1CCN(C(=O)c2csc3ccccc23)CC1	-10%	1%	-9%	15%	i	i
CCOC(=O)C(C)N1C(=O)S/C(=C\c2ccc(-c3ccccc3C(=O)O)o2)C1=O (centres undefined)	?	-8%	0%	-6%	i	i
CCOc1ccc(NC(=O)c2ccc(-c3cccc(Cl)c3C)o2)cc1	.	.	.	.	i	i
CC[C@]1(O)C[C@@H]2CN(CCc3c([nH]c4ccccc34)[C@](C(=O)OC)(c3cc4c(cc3OC)N(C=O)[C@H]3[C@@](O)(C(=O)OC)[C@H](C(=O)OC)[C@@]5(CC)C=CCN6CC[C@]43[C@H]65)C2)C1	.	.	43%	4%	.	.
O=C(O)CCCn1cc(NC(=O)COc2cc(F)ccc2[N+](=O)[O-])cn1	-22%	-13%	-43%	0.5µM*	i	i
Cc1nn(-c2ccccc2)c2c1cc1c(=O)n(C)c(=O)nc-1n2-c1cccc(Cl)c1	.	.	.	.	i	i
CC(C)Cc1nc2sc3c(NCc4ccco4)ncnc3c2c2c1COC(C)(C)C2	0%	?	-38%	-1%[0.365 µM]	i	i
Cc1ccc2c(Cl)c(C)c(N3CCCC3)nc2n1	-4%	?	2.8µM*	11µM*	i	?
O=C(c1cc(C(F)(F)F)cc(C(F)(F)F)c1)N1CCC2(CCCN(c3ccncc3)C2)CC1	.	.	4%	11%	.	.
N=c1oc2ccc3ccccc3c2cc1-c1nc(-c2ccccc2)cs1	-15%	?	0%	-2%	i	i
Cc1cc(NS(=O)(=O)c2ccc(NC(=O)COc3ccc(Br)cc3)cc2)nc(C)n1	?	18µM*	0%	-9%	?	?
Clc1cccc(Cl)c1CSc1nnc(CN2CCOCC2)n1-c1ccccc1	-13%	?	7%	3%	i	i
SMILES	SW480 rereplic	MCF10A rerep	RORgamma inh	VP16 counter	KB-3-1 cytotox	KB-V1 cytotox
Cc1ccc(NC(=O)c2ccc3c(c2)C(=O)N(CC2CCCO2)C3=O)cc1C (centres undefined)	3%	29%	44%	-8%	i	i
COc1ccc(N2CCN(CCCNC(=O)c3cnn(-c4ccc(F)cc4)c3-n3cccc3)CC2)cc1	.	.	.	.	23µM*	?
COC(=O)COc1cccc2c(=O)n(CC(=O)NCc3ccc(F)cc3)ccc12	5.8µM*	10µM*	0%	6%	1.5µM*	?
CCc1ccc2c(Cl)c(C(=O)N/N=C/c3c[nH]c4ccccc34)sc2c1	?	?	8.9µM*	-7%	?	?
Cc1ccc(C(=O)Nc2ccc(NC(=O)c3ccco3)c(C)c2)cc1	-8%	-14%	18%	-8%	i	?
CC(/C=N\NC(=O)Cn1c(C)nc2ccccc21)=C\c1ccccc1	-1%	15%	21%	13µM*	18µM*	?
Nc1nc2c(nnn2C2CC(O)C(CO)O2)c(=O)[nH]1 (centres undefined)	.	.	.	.	2.3µM*	1.3µM*
O=C(Nc1ccc(N2CCN(C(=O)c3ccco3)CC2)c(Cl)c1)c1cccs1	3%	?	-34%[0.365 µM]	.	?	23µM*
CN(C)c1ccc(C(=S)N2CCCCC2)cc1	2%	17%	11µM*	0%	i	i
CCOC(=O)c1ccc(N2CCOCC2)c(NC(=O)c2c(-c3ccccc3)noc2C)c1	21µM*	10µM*	-8%	-12%	5.8µM*	?
Cn1c(-n2cccc2)c(-c2c(-c3ccccc3)[nH]c3c2c(=O)[nH]c(=O)n3C)c(=O)[nH]c1=O	.	.	.	.	i	i
COC(=O)n1c(=O)oc2cc(S(=O)(=O)N3CCCCC3)ccc21	-4%	-6%	32%	5%	i	?
CCOc1ccc(NC(C)C(=O)N/N=C/c2ccc([N+](=O)[O-])cc2)cc1 (centres undefined)	.	.	3%	-9%	.	.
Cc1cc(C)cc(NC(=O)C2CC(=O)N(c3ccccc3)C2)c1 (centres undefined)	.	.	.	.	i	i
CCOC(=O)c1cnc(SCC(=O)OC)nc1N	-7%	-9%	22%	-6%	i	i
CCC(=O)NC(=S)Nc1ccc(NC(=O)COc2ccc(Cl)cc2Cl)cc1	2%	?	11µM*	?	i	?
CCCOc1ccc(OCC(=O)c2[nH]c(C)c(C(C)=O)c2C)cc1	17%	47%	44%	?	?	2.9µM*
COc1ccccc1S(=O)(=O)N(C)C[C@@H]1OCc2cnnn2CCCC(=O)N([C@@H](C)CO)C[C@H]1C	.	.	.	.	i	i
